Measurements reported in PubChem BioAssay (EPA / NIEHS).
Active and inactive are the calls of the source. How the source made its calls: active means hit-call score of the fitted dose curve at least 0.9, where 1 is the maximum; inactive means score below 0.9.

assay: ATG_SREBP_CIS: Attagene CIS-FACTORIAL HepG2 Assay for human Sterol Regulatory Element Binding (SREBP) (AID 2282962); conditions: HepG2 Attagene cis-factorial SREBP reporter, mRNA; actives raise or lower the signal
Procedure: ATG_CIS is a cell-based, multiplexed-readout assay that uses HepG2, a human liver cell line, with measurements taken at 24 hours after chemical dosing in a 24-well plate.ATG_SREBP_CIS is one of 52 assay component(s) measured or calculated from the ATG_CIS assay. It is designed to make measurements of mRNA induction, a form of inducible reporter, as detected with fluorescence intensity signals by Reverse transcription polymerase chain reaction (RT-PCR) and Capillary electrophoresis technology.Data from the assay component ATG_SREBP_CIS was analyzed into 1 assay endpoint. This assay endpoint, ATG_SREBP_CIS, was analyzed with bidirectional fitting relative to DMSO as the negative control and baseline of activity. Using a type of inducible reporter, measures of mRNA for gain or loss-of-signal activity can be used to understand the reporter gene at the transcription factor-level as they relate to the gene SREBF1. Furthermore, this assay endpoint can be referred to as a primary readout, because this assay has produced multiple assay endpoints where this one serves a reporter gene function. To generalize the intended target to other relatable targets, this assay endpoint is annotated to the dna binding intended target family, where the subfamily is basic helix-loop-helix leucine zipper.
Human liver HepG2 cells are transiently transfected with multiple reporter transcription units (MRTUs) in 6-well plates using FuGene 6 reagent (Roche; 3 ml FuGene/1 mg DNA). The MRTU constructs are regulated by a cis-regulating element (promoter). […] A major difference between the CIS and TRANS system is that in CIS activities of endogenous TFs are measured, whereas the TRANS assay evaluates changes in activities of exogenous, chimeric NR-Gal4 proteins. […] At the end of 24 hour incubation, total RNA was isolated using TriZol reagent (Invitrogen). The isolated RNA is then reverse-transcribed using oligo(dT) primer and Mo-MLV reverse transcriptase (Invitrogen) with DNAse I (Ambion) treatment for 30 min. The one-tenth of the produced cDNA was amplified by PCR using Taq DNA polymerase (Invitrogen) and two reporter sequence-specific primers. The PCR products were fluorescently labeled by primer extension with 6-arboxyfluorescein (6-FAM) 5'-labeled reporter sequence-specific primer (2 min at 95 C, 20 s at 68 C and 10 min at 72 C) and these products were digested with 5U of HpaI (New England Biolabs) for 2h at 37 C. The fragments were purified using Qiaquick PCR columns (Qiagen), analyzed on an ABI 3130xL genetic analyzer (Applied Biosystems) with peak positions identified by using a set of X-rhodamine (ROX)-labeled MapMarker1000 molecular weight standards (BioVentures). The raw capillary electrophoresis data was processed using Attagraph software (Attagene).

Row | Structure (SMILES) | outcome | AC50
1 | O=P1(N(CCCl)CCCl)NCCCO1 (stereo not given) | inactive | –
2 | CCOP(=S)(NC(C)C)Oc1ccccc1C(=O)OC(C)C (stereo not given) | inactive | –
3 | CCCCN(CC)C(=O)SCCC | inactive | –
4 | O=S(=O)(c1ccc(O)cc1)c1ccc(O)cc1 | inactive | –
5 | O=C(O)CF | inactive | –
6 | COP(=O)(O)OC | inactive | –
7 | Nc1ccc(Cl)cc1 | inactive | –
8 | NC(=O)C(F)(F)C(F)(F)F | inactive | –
9 | FC(F)(F)c1ccc(Cl)cc1 | inactive | –
10 | CCCCCCCc1ccc(O)cc1 | inactive | –
11 | CC1(C)CN=C(NN=C(/C=C/c2ccc(C(F)(F)F)cc2)/C=C/c2ccc(C(F)(F)F)cc2)NC1 | – | 19.7 µM (active)
12 | CCCCN(CCCC)SN(C)C(=O)Oc1cccc2c1OC(C)(C)C2 | inactive | –
13 | CCNc1nc(Cl)nc(NC(C)(C)C)n1 | inactive | –
14 | [N-]=[N+]=[N-] | inactive | –
15 | CC(Cl)(Cl)C(=O)O | inactive | –
16 | c1nc[nH]n1 | inactive | –
17 | CC(O)C(F)(F)C(F)(F)F (stereo not given) | inactive | –
18 | COP(N)(=S)OC | inactive | –
19 | CC(C)(C)N(NC(=O)c1ccc(Cl)cc1)C(=O)c1ccccc1 | inactive | –
20 | CCOP(=S)(OCC)SCn1nnc2ccccc2c1=O | inactive | –

Row | Structure (SMILES) | outcome | AC50
21 | OCC(F)(F)OC(F)(F)C(F)(F)OC(F)(F)C(F)(F)OC(F)(F)F | inactive | –
22 | O=[N+]([O-])c1cc(Cl)ccc1Cl | inactive | –
23 | CCOc1ccc(C(C)(C)COCc2cccc(Oc3ccccc3)c2)cc1 | inactive | –
24 | COC(N)=O | inactive | –
25 | C=C(C)C(=O)OCC1CO1 (stereo not given) | inactive | –
26 | Cc1cc(C)c(C(=O)P(=O)(c2ccccc2)c2ccccc2)c(C)c1 | – | 41.1 µM (active)
27 | CC(C)CBr | inactive | –
28 | ClC(Cl)=C(c1ccc(Cl)cc1)c1ccccc1Cl | – | 98.5 µM (active)
29 | ClC1=C(Cl)C2(Cl)C3C(Cl)C(Cl)CC3C1(Cl)C2(Cl)Cl (stereo not given) | inactive | –
30 | CCOC(=O)c1ccccc1N | inactive | –
31 | Nc1ccc2ccccc2c1 | inactive | –
32 | O=C(CBr)OCc1ccccc1 | inactive | –
33 | O=C(O)C(F)(F)C(F)(F)C(=O)O | inactive | –
34 | O=c1ssc(Cl)c1Cl | inactive | –
35 | O=C(O)C=CC(F)(C(F)(F)F)C(F)(F)F | inactive | –
36 | CCCCOCC1CO1 (stereo not given) | inactive | –
37 | Cc1ccc([N+](=O)[O-])cc1C | inactive | –
38 | COCCOCCO | inactive | –
39 | CC(C)Nc1ccc(Nc2ccccc2)cc1 | inactive | –
40 | CCCN(CCC)c1c([N+](=O)[O-])cc(C(C)C)cc1[N+](=O)[O-] | inactive | –
